We go through 14 molecules from PubChem BioAssay (NCI).

“And” between values parts separate entries of the source, which are not always exact repeats. Identical values can stand only once. This is part of a sample that, as a whole, favours compounds with a hit. Of some 79,000 tested, about 15% had one in any assay. More than one record can exist for a structure, and the calls need not agree. The source made the active and inactive calls. Cut-off read from the data, not from the text of the source: active = growth inhibition above about 70%; inactive = the rest.

The nature of this test: NCI Yeast Anticancer Drug Screen. Data for the mlh1 rad18 strain (AID 175). As to conditions: S. cerevisiae mlh1 rad18 strain growth inhibition, stronger effect = higher value. The procedure: Growth inhibition of yeast strains with defined genetic alterations is measured as a screen for potential anti-cancer activity. Selected strains with alterations in DNA damage repair or cell cycle control were exposed to compounds and growth inhibition was measured relative to vehicle treated controls. The strain used in this assay is mlh1 rad18

Setting [1] is: at 5.0 µM (retest, dose inferred, filed as 0.5).
[2] abbreviates: at 50.0 µM (retest, dose inferred, filed as 5.0).

Regarding `Cc1cc2cc3cc(C)c(N)cc3nc2cc1N`, the growth inhibition reads like this: under setting [1], 94% (active); under setting [2], 99% (active); (at 50.0 µM) 81.8% (active).

On to `CC(C)CN(CC(C)C)C(=O)c1ccc(Cl)c(Cl)c1`, for which the growth inhibition by setting is: under setting [1], -17% (inactive); under setting [2], 96% (active); (at 50.0 µM) 97.5% (active).

As for `CCCCOP(=O)(CCCP(=O)(OCCCC)OCCCC)OCCCC`, the growth inhibition under setting [1] was -2% (inactive), the growth inhibition under setting [2] is 17% (inactive) and the growth inhibition (at 50.0 µM) was 42.2% (inactive).

For the molecule `COc1cc(/C=N/Nc2nnc3c4ccccc4c4ncccc4c3n2)cc(OC)c1OC`, the growth inhibition by setting is: under setting [1], -25% (inactive); under setting [2], -8% (inactive); (at 50.0 µM) 55.6% (inactive).

With `CCOC(=N)c1ccc(O)c(OC)c1`, the growth inhibition under setting [1] was -1% (inactive), the growth inhibition under setting [2] is -3% (inactive) and the growth inhibition (at 50.0 µM) is 17.4% (inactive).

`CC(C)(C)CC(C)(C)c1cc(O)c(O)c(CN2CCCCC2)c1`: the growth inhibition runs as follows: under setting [1], 3% (inactive); under setting [2], 45% (inactive); (at 50.0 µM) 65% (inactive).

Take `COc1ccc(N=CN(C)C)c(C)c1`: the growth inhibition by setting is: under setting [1], 44% (inactive); under setting [2], 72% (active); (at 50.0 µM) 48.4% (inactive).

Turning to `O=[N+]([O-])c1cc(S(=O)(=O)Nc2ccccc2)ccc1Nc1ccccc1`, the growth inhibition under setting [1] is 33% (inactive), the growth inhibition under setting [2] is 98% (active) and the growth inhibition (at 50.0 µM) was 77.7% (active).

As to `OC1(c2ccccc2)CCCc2ccc(Cl)cc21` (configuration not stated), the growth inhibition is, setting by setting: under setting [1], 0% (inactive); under setting [2], 39% (inactive); (at 50.0 µM) 53.8% (inactive).

Consider `CN(C)CCOC1(Cc2ccc(Cl)cc2Cl)CCC(C(C)(C)C)CC1` (configuration not stated), for which the growth inhibition reads like this: under setting [1], 96% (active) and 68% (inactive); under setting [2], 100% (active) and 99% (active); (at 50.0 µM) 99.5% (active) and 99.4% (active).

As for `Cc1c2cccc(Sc3ccccc3)c2c2c3c(cccc13)[S+](c1ccccc1)C2` (configuration not stated), the growth inhibition is, setting by setting: under setting [1], 18% (inactive); under setting [2], 97% (active); (at 50.0 µM) 93.3% (active).

As to `COc1ccc(C(=O)Oc2ccccc2Br)cc1`, the growth inhibition under setting [1] is 5% (inactive), the growth inhibition under setting [2] is 90% (active) and the growth inhibition (at 50.0 µM) is 7.85% (inactive).

In the case of `N#CC(=Nc1ccccc1F)Nc1ccccc1F`, the growth inhibition runs as follows: under setting [1], -7% (inactive); under setting [2], 0% (inactive); (at 50.0 µM) 66.8% (inactive).

With `CCCOC(=O)C(F)C(Br)C(=O)OCCC` (configuration not stated), the growth inhibition runs as follows: under setting [1], 93% (active); under setting [2], 98% (active); (at 50.0 µM) 89% (active).
